This passage reports inhibition results from PubChem BioAssay AID624125 (The Scripps Research Institute Molecular Screening Center, 2012).

Among all 360,000 compounds or so, about 2,600 (0.72%) were called active. The entries come from a sample that favours actives as a whole. A number with no mark means an inactive call.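 How the source made its calls: active means inhibition above its plate's cutoff, the mean inhibition of sample wells plus 3 SD (cut at about 27% in these data); inactive means the rest.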

This assay deals with Muscarinic acetylcholine receptor M4 (Homo sapiens) (UniProt P08173). The experiment in a line: CHRM4 blockers of acetylcholine calcium response – CHO cells, Fluo-8 calcium fluorescence, primary screen (AID 624125).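 Further: 0% = acetylcholine EC80 with DMSO and 100% = DMSO without agonist.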 Conditions: CHO-hM4 cells, ACh EC80, Fluo-8 calcium fluorescence; at 3 µM; active compounds read high.
Muscarinic acetylcholine receptor M4 (Homo sapiens), sequence (P08173 whole entry, looked up): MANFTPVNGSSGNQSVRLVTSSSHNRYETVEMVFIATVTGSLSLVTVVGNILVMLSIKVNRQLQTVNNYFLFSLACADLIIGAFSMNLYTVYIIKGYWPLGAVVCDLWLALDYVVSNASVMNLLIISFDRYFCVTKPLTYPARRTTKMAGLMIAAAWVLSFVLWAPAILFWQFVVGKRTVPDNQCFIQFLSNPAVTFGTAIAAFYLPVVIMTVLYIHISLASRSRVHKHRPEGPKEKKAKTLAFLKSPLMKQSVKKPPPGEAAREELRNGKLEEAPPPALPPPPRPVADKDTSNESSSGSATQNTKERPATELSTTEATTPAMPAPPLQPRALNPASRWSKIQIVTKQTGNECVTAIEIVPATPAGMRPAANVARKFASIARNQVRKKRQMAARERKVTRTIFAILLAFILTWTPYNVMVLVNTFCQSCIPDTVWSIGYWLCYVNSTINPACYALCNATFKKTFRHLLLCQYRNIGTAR
A word on the inhibition: it is the relative decrease from the control value, in per cent. With `Cc1ccc(C2Nc3ccccc3C(=O)N2CCN2CCNC2=O)cc1` (centres undefined), the inhibition was -5.69%.
In the case of `CN(C)c1ccc(CNC23CN4CN(CN(C4)C2)C3)cc1`, the inhibition is 3.33%.
The figure for `COc1ccc(CN2CCCC(C(=O)N3CCCCC3)C2)cc1` (centres undefined) is 1.76%; for `COc1cc2c(cc1OC)C(c1cccc([N+](=O)[O-])c1)=NCC2` it is -14.9%.
Turning to `O=C(/C=C(O)/C=C/c1ccc(O)cc1)/C=C/c1ccc(O)cc1`, the inhibition is 41.4% (active).
As to `NS(=O)(=O)c1ccc(NC(=O)COC(=O)C2(c3ccc(F)cc3)CCCC2)cc1`, the inhibition was 1.71%.
With `CC(C)c1cc(C(=O)N(C)C2CCCN(Cc3ccccc3F)C2)n(C)n1` (centres undefined), the inhibition was -12.6%.
The figure for `COc1cc(OC)cc(-c2nnc(SCC(=O)Nc3ccc(C(=O)O)cc3)s2)c1` is 3.22%; for `CCN(CC(=O)NCc1cccs1)S(=O)(=O)c1ccc(NC(C)=O)cc1` it is 16.2%.
The figure for `Cc1n[nH]c(=O)n1-c1ccc(Oc2ccccc2)cc1` is -7.75%; for `CN(C)Cc1ccccc1C1(O)c2ccccc2CSc2ccccc21` (centres undefined) it is 22.2%.
For `Cc1cccc2cc3c(N)c(C(=O)N4CCCc5ccccc54)sc3nc12` the value was 26.9% (active).
In the case of `CCC1CCC/C1=N\NC(=O)c1ccc(Cl)cc1` (centres undefined), the inhibition was 6.05%.
For `CC1CCCCC1NC(=O)CN1CCC(O)(c2ccc3c(c2)OCO3)CC1` (centres undefined) the value was -5.57%.
The figure for `COCCN1C(=O)C(=O)/C(=C(/O)c2ccc(S(=O)(=O)N3CCCCC3)cc2)C1c1ccc(OC)c(OC)c1` (centres undefined) is -5.56%; for `CC1Cc2[nH][nH]c(=O)c2C(C2CCCC2)O1` (centres undefined) it is 3.85%; for `COc1cccc(CC2(CO)CCN(Cc3cnc(-c4cccc(C)c4)nc3)CC2)c1` it is 0.77%.
For `CCCCCCC(O)(CCN1CCCCC1)c1ccccc1` (centres undefined) the value was 88.2% (active); for `CCN1CCN(C(=O)c2ccc(CN(c3ccc(C)c(C)c3)S(C)(=O)=O)cc2)CC1`, -4.91%.
Consider `CCNc1nc(Oc2ccc(C(=O)OC)cc2)nc(N2CCOCC2)n1`, for which the inhibition was 2.43%.
The figure for `CC(=O)NC(c1cccc(F)c1)c1nc(-c2cccc(F)c2)cs1` (centres undefined) is -12%; for `COC(=O)c1ccccc1Sc1c(/C=N/OCc2ccc(Cl)cc2)c(C(F)(F)F)nn1C` it is -7.11%.
The figure for `CCS(=O)(=O)N1CCCC(C(=O)NCCCN(C)Cc2ccccc2)C1` (centres undefined) is 6.16%; for `COc1cccc(CNc2nc(NCc3cccs3)nc3ccsc23)c1` it is 48.6% (active); for `O=c1[nH]c2ccccc2n1C1CCN(CCOc2ccccc2)CC1` it is -13.4%.
The figure for `O=C(CN1CCCCCC1)Nc1ccc(Cl)cc1F` is -14.1%; for `O=C1/C(=C\c2ccc([N+](=O)[O-])cc2)CS(=O)(=O)C/C1=C/c1ccc([N+](=O)[O-])cc1` it is 26.7% (active); for `COc1ccc(C(CNC(=O)c2cccc(S(=O)(=O)Nc3ccc(Br)cc3)c2)N(C)C)cc1` (centres undefined) it is 1.87%.
For `CC(CN1CCCCC1)c1ccccc1` (centres undefined), the inhibition was 5.04%.
For `CC(O)C(NS(=O)(=O)c1ccc(Cl)cc1)C(=O)OCc1cc([N+](=O)[O-])cc2c1OCOC2` (centres undefined) the value was 5.24%; for `CCOC(=O)CCCCCC(=O)Nc1ccc2c(c1)CC(=O)N([C@@H](C)CO)C[C@H](C)[C@@H](CN(C)Cc1ccccc1)O2`, -3.74%; for `Cn1cnnc1Sc1ccc(CN2CCN(C3CCCC3)C(CCO)C2)o1` (centres undefined), 42.6% (active).
The figure for `OCCC1CN(Cc2cccc(O)c2)CCN1CCc1ccccc1` (centres undefined) is -6.17%; for `c1ccc2c(c1)OC1OC2Oc2ccccc21` it is -7.83%; for `Cc1n[nH]c(=O)c2c(NC(=O)CSc3cc(Cl)ccc3Cl)oc(C)c12` it is -3.66%.
The figure for `CN(C(=O)CN(CCO)CC(=O)N(C)C(C)(C)Cc1ccccc1)C(C)(C)Cc1ccccc1` is 28.1% (active).
`Fc1ccccc1CNC(=S)Nc1ccc(Cl)cc1`: the inhibition was 4.18%.
For `Cn1c(CCC(=O)Nc2ccccc2F)nnc1SCC(=O)Nc1ccccc1Cl` the value was -10.1%; for `CCN(Cc1ccccc1)C(=O)CSc1nc(C)cc2c1C(=O)OC2`, 8.21%.
The figure for `CCc1ccc(S(=O)(=O)NCC(O)COc2ccc(OC)cc2)cc1` (centres undefined) is -13%.
For `COC(=O)c1cc(S(=O)(=O)N2CCC(C(N)=O)CC2)oc1C` the value was -3.75%; for `O=C(COc1ccc(S(=O)(=O)NCc2ccccc2)cc1)N1CCOCC1`, 4.93%.
Take `CN(CCc1ccccn1)C(=O)CCC1CCCN(Cc2ccccc2OC(F)F)C1` (centres undefined): the inhibition was 31.4% (active).
The figure for `Cc1ccc(C(=O)N2CCCc3ccccc32)c(Cl)c1` is -5.91%.
The figure for `CC(C)Cc1cc(C(=O)Nc2cc(Br)ccc2O)no1` is -14.2%.
The figure for `COc1cc(C(=O)NCc2ccc(-n3cccc3)cc2)cc(OC)c1OC` is 9.05%; for `O=[N+]([O-])/C=C/c1ccc2c(ccn2Cc2ccccc2)c1` it is 51% (active).
`CCCOc1ccc(F)cc1-c1cc(C(=O)Nc2ccc(F)cc2)[nH]n1`: the inhibition is -2.62%.
The figure for `COc1cc(/C=C(/NC(=O)c2ccccc2)C(=O)Nc2cccc(O)c2)c([N+](=O)[O-])cc1OC` is -11.4%; for `Cc1cccc(NC(=O)c2nc[nH]c2C(=O)NCC(=O)OCc2ccccc2)c1` it is 29.3% (active).
On to `Cc1cc2c(cc1C)N(Cc1ccccc1)C1=NCCCN12`, for which the inhibition is 10.6%.
For `CCC(C)NCCOCCOc1ccc(Br)cc1C` (centres undefined) the value was 6.84%; for `CCC(CC)C(C(=O)NC1CCCC1)N1CCN(c2cc(C)nc3ccccc23)CC1` (centres undefined), -16.6%.
For `COC(=O)c1sccc1NC(=O)CC1C(=O)NCCN1C(=O)Nc1ccc(F)cc1F` (centres undefined) the value was -7.71%; for `CC(C)Cc1cc(C(=O)NCCc2ccccc2)no1`, 101% (active); for `Fc1cccc(Cc2c(-c3ccc(Cl)cc3)nc3ccc(Cl)cn23)c1`, -24.1%.
The figure for `COc1ccccc1C(CNC(=O)c1ccc(C)c(S(=O)(=O)N2CCCCC2)c1)N(C)C` (centres undefined) is 51.6% (active); for `COc1cc(C(=O)NCc2nnc(SCC(=O)Nc3nc4ccc(C)cc4s3)o2)cc(OC)c1OC` it is 1.54%; for `CCC(Oc1ccccc1)C(=O)NCc1cccnc1` (centres undefined) it is -2.11%.
